Measurements: PubChem BioAssay (Tox21)
Inconclusive results are not listed. The source made the active and inactive calls. Calls come from the whole dose curve; as a rule, active = well fitted curve in the direction sought with a large enough effect in the repeat runs; inconclusive = weak or mixed curves; inactive = no such curve, though single readings can be large; an effect the other way counts as inactive or inconclusive.

Key:
[1] = A CellTox Green Cytotoxicity Assay to monitor cytotoxicity in HEK293 cells - 40 hour (AID 1224871); note: nearly all actives have a fitted effect of over 45% in size
In short: (§1)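 Dead-cell fluorescence measured kinetically: asymmetric cyanine dye, HEK293, 600 cells/well, 5 h settle, 23 nL cpd/DMSO, 37 C, reads 0–40 h every 8 h.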

[2] = qHTS RealTime-Glo MT Cell Viability Assay in HEK293 cells - 16 hour (AID 1224872); note: nearly all actives have a fitted effect of over 50% in size; note: potency is the fitted concentration of half-maximal effect
In short: (§2)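 Tox21 10K qHTS, HEK293, 600 cells/well, RealTime-Glo reagent co-dispensed with cells; 5 h preincubation, compound by pintool, 37 C, luminescence at 0–40 h.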

[3] = qHTS RealTime-Glo MT Cell Viability Assay in HepG2 cells - 8 hour (AID 1224873); note: nearly all actives have a fitted effect of over 55% in size
In short: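 HepG2 cells mixed with RealTime-Glo MT reagents (NanoLuc plus cell-permeant prosubstrate) were seeded at 600 cells/well, incubated 5 h at 37 C/5% CO2, then pinned with compounds in DMSO; nonlytic luminescence tracked viability during 40 h treatment.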

[4] = qHTS RealTime-Glo MT Cell Viability Assay in HEK293 cells - 40 hour (AID 1224874); conditions: RealTime-Glo luminescence; max response: stronger effect = lower value; note: nearly all actives have a fitted effect of over 50% in size; note: potency is the fitted concentration of half-maximal effect
In short: (§3)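 600 HEK293 cells per well, dispensed already mixed with RealTime-Glo MT reagents. Compound dosing came 5 h later. The same wells were read for luminescence at 0, 8, 16, 24, 32 and 40 h of exposure at 37 C.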

[5] = A CellTox Green Cytotoxicity Assay to monitor cytotoxicity in HEK293 cells - 24 hour (AID 1224875); note: series mostly up to about 77 µM; nearly all actives have a fitted effect of over 45% in size
In short: as §1

[6] = A CellTox Green Cytotoxicity Assay to monitor cytotoxicity in HepG2 cells - 16 hour (AID 1224876); note: nearly all actives have a fitted effect of over 45% in size
In short: (§4)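 First, HepG2 cells (600/well) mixed with reagent were plated; second, after 5 h at 37 C they received compounds via pintool; third, fluorescence was measured at 0 h through 40 h at 8 h intervals.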

[7] = qHTS RealTime-Glo MT Cell Viability Assay in HepG2 cells - 32 hour (AID 1224877); note: nearly all actives have a fitted effect of over 55% in size; note: potency is the fitted concentration of half-maximal effect
In short: (§5)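 Cells + NanoLuc/prosubstrate dispensed (600 cells/well) → 5 h at 37 C/5% CO2 → compounds in DMSO transferred → 40 h incubation at 37 C, luminescence read at 0, 8, 16, 24, 32, 40 h.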

[8] = A CellTox Green Cytotoxicity Assay to monitor cytotoxicity in HepG2 cells - 40 hour (AID 1224879); note: nearly all actives have a fitted effect of over 40% in size; note: potency is the fitted concentration of half-maximal effect
In short: as §4

[9] = qHTS RealTime-Glo MT Cell Viability Assay in HEK293 cells - 0 hour (AID 1224880); note: top concentration of the series differs between compounds; nearly all actives have a fitted effect of over 45% in size
In short: as §3

[10] = A CellTox Green Cytotoxicity Assay to monitor cytotoxicity in HEK293 cells - 32 hour (AID 1224881); note: nearly all actives have a fitted effect of over 40% in size
In short: as §1

[11] = A CellTox Green Cytotoxicity Assay to monitor cytotoxicity in HepG2 cells - 0 hour (AID 1224882); note: nearly all actives have a fitted effect of over 35% in size
In short: as §4

[12] = A CellTox Green Cytotoxicity Assay to monitor cytotoxicity in HEK293 cells - 8 hour (AID 1224884); note: nearly all actives have a fitted effect of over 35% in size
In short: as §1

[13] = qHTS RealTime-Glo MT Cell Viability Assay in HepG2 cells - 16 hour (AID 1224885); note: nearly all actives have a fitted effect of over 50% in size
In short: as §5

[14] = qHTS RealTime-Glo MT Cell Viability Assay in HEK293 cells - 24 hour (AID 1224886); note: nearly all actives have a fitted effect of over 50% in size; note: potency is the fitted concentration of half-maximal effect
In short: as §2

[15] = qHTS RealTime-Glo MT Cell Viability Assay in HEK293 cells - 8 hour (AID 1224887); note: nearly all actives have a fitted effect of over 50% in size; note: potency is the fitted concentration of half-maximal effect
In short: as §3

[16] = A CellTox Green Cytotoxicity Assay to monitor cytotoxicity in HEK293 cells - 16 hour (AID 1224888); note: nearly all actives have a fitted effect of over 35% in size
In short: as §1

[17] = qHTS RealTime-Glo MT Cell Viability Assay in HepG2 cells - 0 hour (AID 1224889); note: nearly all actives have a fitted effect of over 50% in size
In short: as §5

[18] = A CellTox Green Cytotoxicity Assay to monitor cytotoxicity in HepG2 cells - 8 hour (AID 1224890); note: nearly all actives have a fitted effect of over 45% in size
In short: as §4

[19] = A CellTox Green Cytotoxicity Assay to monitor cytotoxicity in HepG2 cells - 24 hour (AID 1224878); note: nearly all actives have a fitted effect of over 45% in size; note: potency is the fitted concentration of half-maximal effect
In short: as §4

[20] = A CellTox Green Cytotoxicity Assay to monitor cytotoxicity in HepG2 cells - 32 hour (AID 1224883); note: nearly all actives have a fitted effect of over 50% in size; note: potency is the fitted concentration of half-maximal effect
In short: as §4
% is set by controls: 0 for no effect and ±100 for the full control effect.

CN1CCN(C2=Nc3ccccc3Oc3ccc(Cl)cc32)CC1
inactive: Potency [1] | Potency [2] | outcome [3] | max response [4] -25.8% | Potency [5] | Potency [6] | Potency [7] | outcome [9] | Potency [10] | Potency [11] | Potency [12] | outcome [13] | Potency [14] | Potency [15] | Potency [16] | Potency [17] | Potency [18]
active: Potency [8] 19 µM

CN1CCC[C@@H]1Cc1c[nH]c2ccc(CCS(=O)(=O)c3ccccc3)cc12
inactive: Potency [1] | Potency [2] | outcome [3] | max response [4] 3.35% | Potency [5] | Potency [6] | Potency [7] | Potency [19] | outcome [9] | Potency [10] | Potency [11] | Potency [20] | outcome [13] | Potency [14] | Potency [15] | Potency [16] | Potency [17] | Potency [18]

CCc1cc2cc(OC)c(OC)cc2c(Cc2ccccc2)n1
inactive: Potency [1] | outcome [3] | Potency [5] | Potency [7] | outcome [9] | Potency [10] | Potency [12] | outcome [13] | Potency [16] | Potency [17]
active: Potency [2] 16.9 µM | Potency [4] 16.9 µM | Potency [14] 16.9 µM | Potency [15] 16.9 µM

CCCCCCCCCCCCCCCCOP(=O)([O-])OCC[N+](C)(C)C
inactive: Potency [1] | Potency [2] | outcome [3] | max response [4] -6.12% | Potency [5] | Potency [7] | outcome [9] | Potency [10] | Potency [11] | Potency [12] | outcome [13] | Potency [14] | Potency [15] | Potency [16] | Potency [17]

CC1=NN(c2cc(Cl)c(S(=O)(=O)O)cc2Cl)C(=O)C1N=Nc1ccc(S(=O)(=O)O)cc1 (stereo not given)
inactive: Potency [1] | Potency [2] | outcome [3] | max response [4] 4.23% | Potency [5] | Potency [7] | Potency [10] | Potency [11] | Potency [12] | Potency [14] | Potency [15] | Potency [16]

CCCCCOc1ccc(C2SC(=O)NC2=O)cc1OCC (stereo not given)
inactive: Potency [1] | Potency [2] | outcome [3] | max response [4] -9.78% | Potency [5] | Potency [7] | outcome [9] | Potency [10] | Potency [12] | outcome [13] | Potency [14] | Potency [15] | Potency [16] | Potency [17]

Cn1cnc2c(F)c(Nc3ccc(Br)cc3Cl)c(C(=O)NOCCO)cc21
inactive: Potency [1] | Potency [2] | outcome [3] | max response [4] -9.97% | Potency [5] | outcome [9] | Potency [10] | Potency [11] | Potency [12] | outcome [13] | Potency [14] | Potency [15] | Potency [16] | Potency [17]
active: Potency [7] 0.535 µM | Potency [19] 0.0301 µM | Potency [8] 0.0379 µM | Potency [20] 0.0379 µM

Cc1cc(NS(=O)(=O)c2ccc(N)cc2)nc(C)n1
inactive: Potency [1] | Potency [2] | outcome [3] | max response [4] -0.863% | Potency [5] | Potency [7] | outcome [9] | Potency [10] | Potency [11] | Potency [12] | outcome [13] | Potency [14] | Potency [15] | Potency [16] | Potency [17] | Potency [18]

CCCCNc1cc(C(=O)O)cc(S(N)(=O)=O)c1Oc1ccccc1
inactive: Potency [1] | Potency [2] | outcome [3] | max response [4] 0.323% | Potency [5] | Potency [7] | Potency [19] | Potency [8] | outcome [9] | Potency [10] | Potency [11] | Potency [20] | Potency [12] | outcome [13] | Potency [14] | Potency [15] | Potency [16] | Potency [17]

CN1CCN(N)CC1
inactive: Potency [1] | Potency [2] | outcome [3] | max response [4] 5.85% | Potency [5] | Potency [6] | Potency [7] | Potency [19] | outcome [9] | Potency [10] | Potency [11] | Potency [20] | Potency [12] | Potency [14] | Potency [15] | Potency [16] | Potency [17]

Cc1nc(-c2ccccn2)ncc1C(=O)Nn1cc(C)c2cc(F)ccc21
inactive: Potency [1] | outcome [3] | Potency [5] | Potency [6] | Potency [7] | Potency [19] | outcome [9] | Potency [10] | Potency [11] | Potency [20] | Potency [12] | Potency [16] | Potency [17] | Potency [18]
active: Potency [2] 1.74 µM | Potency [4] 1.38 µM | Potency [14] 1.55 µM | Potency [15] 1.95 µM

CC1CN(c2ccccc2)NC1=O (stereo not given)
inactive: Potency [1] | Potency [2] | outcome [3] | max response [4] -13.5% | Potency [5] | Potency [6] | Potency [7] | Potency [19] | outcome [9] | Potency [10] | Potency [11] | Potency [20] | Potency [12] | Potency [14] | Potency [15] | Potency [16] | Potency [17] | Potency [18]

CCN1CC(CCN2CCOCC2)C(c2ccccc2)(c2ccccc2)C1=O (stereo not given)
inactive: Potency [1] | Potency [2] | outcome [3] | max response [4] 20.2% | Potency [5] | Potency [6] | Potency [7] | Potency [19] | outcome [9] | Potency [10] | Potency [11] | Potency [20] | outcome [13] | Potency [14] | Potency [15] | Potency [16] | Potency [17] | Potency [18]

CCC1(C)NC(=O)NC1=O (stereo not given)
inactive: Potency [1] | Potency [2] | outcome [3] | max response [4] -2.11% | Potency [5] | Potency [7] | outcome [9] | Potency [10] | Potency [11] | Potency [12] | outcome [13] | Potency [14] | Potency [15] | Potency [16] | Potency [17] | Potency [18]

Oc1ccccc1C=NCc1ccccc1
inactive: Potency [1] | Potency [2] | outcome [3] | max response [4] 1.18% | Potency [6] | Potency [7] | Potency [19] | Potency [8] | outcome [9] | Potency [10] | Potency [11] | Potency [20] | Potency [12] | outcome [13] | Potency [14] | Potency [15] | Potency [16] | Potency [17]

CCOC(=O)C1CC(=O)C(=C(O)C2CC2)C(=O)C1 (stereo not given)
inactive: Potency [1] | Potency [2] | outcome [3] | max response [4] 0.979% | Potency [5] | Potency [6] | Potency [7] | Potency [19] | outcome [9] | Potency [10] | Potency [11] | Potency [20] | Potency [14] | Potency [15] | Potency [16] | Potency [17] | Potency [18]
